Experimental data as given in PubChem BioAssay (NCI).
This is part of a sample that, as a whole, favours compounds with a hit. Of some 83,000 tested, about 20% had one in any assay.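 Testing used 96-well plates and a 48-hour single-concentration exposure. Example: -40 means 40% of the starting cells died.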 Unmarked numbers belong to inactive results. Calls of active or inactive are those of the source. Rule for the calls: active = growth percent below 10; inactive = the rest.

system: M14 melanoma; test: NCI-60 one-dose screen, 48 h (100 = growth as untreated, 0 = no growth, -100 = all killed); settings: 10 µM unless noted

SMILES	growth
COCc1c(-c2ccc(NC(=O)Nc3cc(C(F)(F)F)ccc3F)c(F)c2)c2c(N)ncnn2c1CN1CCOCC1	-41% (active)
COC(=O)[C@@H](NC(=O)[C@@H](OC)[C@@H]1Cc2cc3cc(OC4CC(OC5CC(O)C(O)C(C)O5)C(O)C(C)O4)c(C)c(O)c3c(O)c2C(=O)[C@H]1OC1CC(OC2CC(OC3CC(C)(O)C(O)C(C)O3)C(O)C(C)O2)C(O)C(C)O1)C(C)C (stereo partly drawn)	5.18% (active)
Cc1ccc(Nc2nccc(N(C)c3ccc4c(C)n(C)nc4c3)n2)cc1S(N)(=O)=O	-3.62% (active)
CCN(CCO)CCCOc1ccc2c(Nc3cc(CC(=O)Nc4cccc(F)c4)[nH]n3)ncnc2c1	4.94% (active)
COc1ccc(Cc2cc(-c3ccccc3C)n[nH]c2=O)cc1	115%
Clc1ccc(C(Cn2ccnc2)OCc2ccsc2Cl)c(Cl)c1 (stereo not drawn)	41.4%
COc1ccc(/C(C)=C(\c2ccc(Cl)cc2)c2ccc(OCCN3CCCCCC3)cc2)cc1	60%
CCCCCc1ccc(C)cc1OC(=O)CCl	111%
COc1ccc(-c2ccc3ncc4c(c3c2)n(-c2ccc(N3CCNCC3)c(C(F)(F)F)c2)c(=O)n4C)cn1	-83.2% (active)
COc1cc(OC)c(/C=C/S(=O)(=O)Cc2ccc(OC)c(NCC(=O)O)c2)c(OC)c1	12.6%
COC1CCC(N2C(=O)CNc3ncc(-c4ccc(C(C)(C)O)nc4)nc32)CC1 (stereo not drawn)	2.03% (active)
C[C@@H](Oc1cc(-n2cnc3ccc(CN4CCN(C)CC4)cc32)sc1C(N)=O)c1ccccc1C(F)(F)F	15.7%
CN(c1ncccc1CNc1nc(Nc2ccc3c(c2)CC(=O)N3)ncc1C(F)(F)F)S(C)(=O)=O	-23.9% (active)
COc1cc2nccc(Oc3ccc(NC(=O)Nc4cc(C)on4)c(Cl)c3)c2cc1OC	7.27% (active)
COc1cccc(Nc2ncnn3ccc(CN4CC[C@@H](N)[C@H](O)C4)c23)c1	96%
Cc1nc2cc(-c3nn(C(C)C)c4ncnc(N)c34)ccc2o1	-7.38% (active)
C[C@@H](N)c1ccc(C(=O)Nc2ccnc3[nH]ccc23)cc1	64.9%
NC(=O)c1c(OCc2c(F)cc(Br)cc2F)nsc1NC(=O)NCCCCN1CCCC1	-76.1% (active)
CC(=O)OC(C(=O)c1ccccc1)c1ccccc1 (stereo not drawn)	104%

SMILES	growth
O=C1NC(=O)[C@@H](c2cn3c4c(cccc24)CCC3)[C@@H]1c1c[nH]c2ccccc12	8.08% (active)
CCN(CC)c1cc2oc3cc(N)cc(=N)c-3nc2cc1C	25.5%
CC(=O)C1CC(C)CCC1C(C)C (stereo not drawn)	103%
CCN1CCN(Cc2ccc(-c3cc4c(N[C@H](C)c5ccccc5)ncnc4[nH]3)cc2)CC1	7.83% (active)
O=c1[nH]c([C@@H]2CCCN2)nc2c1oc1ccc(Cl)cc12	53.6%
C=CC(=O)Nc1cccc(Oc2nc(Nc3ccc(N4CCN(C)CC4)cc3)nc3ccsc23)c1	-81% (active)
CCS(=O)(=O)N1CCN(c2ccc(Nc3ncc(C(N)=O)c(NC4CC4)n3)cc2)CC1	59.5%
O=C(COc1ccc(/C=C2\Cc3ccc(Cl)cc3C2=O)cc1)Nc1nccs1	103%
CC(C)(C)c1cnc(CSc2cnc(NC(=O)C3CCNCC3)s2)o1	-58.6% (active)
CS(=O)(=O)CCNCc1ccc(-c2ccc3ncnc(Nc4ccc(OCc5cccc(F)c5)c(Cl)c4)c3c2)o1	-64.5% (active)
Cc1cc(O)cc(-c2c(-c3ccnc(-c4cccnc4)c3)cnn2C)c1	66%
CN1CCN(c2nc(C3=C(c4c[nH]c5ccccc45)C(=O)NC3=O)c3ccccc3n2)CC1	12.2%
CC(=O)NCC(=O)N1[C@@H]2CC[C@H]1c1ccc(Nc3ncc(C(F)(F)F)c(NC4CCC4)n3)cc12	26.9% [2.5 µM]
Cc1cc([C@@H](C)Nc2ccccc2C(=O)O)c2nc(N3CCOCC3)cc(=O)n2c1	45.9%
Cc1cc(Oc2ccccc2)ccc1Nc1ncnc2ccc(-c3cnc(Cl)c(NS(C)(=O)=O)c3)cc12	19.5%
CCN(CC)CCNC(=O)c1c(C)[nH]c(/C=C2\C(=O)Nc3ccc(F)cc32)c1C	-77% (active)
O=C(Nc1cnn2ccc(N3CCC[C@@H]3c3cc(F)ccc3F)nc12)N1CC[C@H](O)C1	81.5%
COc1ccc(F)c(F)c1C(=O)c1cnc(NC2CCN(S(C)(=O)=O)CC2)nc1N	-23.6% (active)
CN1C/C=C\CCOc2cccc(c2)-c2ccnc(n2)Nc2cccc(c2)C1	-78.4% (active)
